Assay results reported in PubChem BioAssay (EPA / NIEHS).
Results filed as inconclusive are left out. Activity calls are given as the source filed them. The calls were made as follows: active = hit-call score of the fitted dose curve at least 0.9, where 1 is the maximum; inconclusive = response in the unintended direction; inactive = score below 0.9.

Test: CCTE_Mundy_HCI_iCellGluta_NOG_NeuriteCount: CCTE's Neurite Outgrowth Assay in iCellGluta cells for Neurite Count, Mundy Lab (AID 2284342);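 also: chemical exposure about 48 hours starting 2 hours after plating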
Procedure: CCTE_Mundy_HCI_iCellGluta_NOG is a multiplexed, cell-based-readout assay that uses iCell GlutaNeurons from FUJIFILM Cellular Dynamics, Inc. (FCDI), human glutamatergic enriched neurons derived from induced pluripotent stem (iPS) cells, with measurements taken at 50.33 hours after chemical dosing in a microplate: 96-well plate.CCTE_Mundy_HCI_iCellGluta_NOG_NeuriteCount is one of four components of the CCTE_Mundy_HCI_iCellGluta_NOG assay. It measures neurite outgrowth related to number of neurites using High Content Imaging of fluorescently labelled markers.Data from the assay component CCTE_Mundy_HCI_iCellGluta_NOG_NeuriteCount was analyzed at the endpoint CCTE_Mundy_HCI_iCellGluta_NOG_NeuriteCount in the positive analysis fitting direction relative to DMSO as the negative control and baseline of activity. Using a type of morphology reporter, loss-of-signal activity can be used to understand developmental effects.
Exposure starts 2 hours post-plating by adding 10 ul of the working solution to 90 ul of media in the wells for a 1/10 dilution. Forty-eight hours after chemical treatment cells are fixed by direct addition of 100 ul of warm (37C) Dulbecco's phosphate buffered saline (DPBS) fixative solution containing 8% paraformaldehyde, 8% sucrose, and 0.1% of 3 mg/ml Hoechst 33342 into each well. Primary antibodies are prepared by dilution in Immunocytochemical Staining Buffer (ISB), 10X Dulbecco's PBS, 0.1% Saponin, 5% Bovine Serum Albumin, 0.5% NaN3 (Sodium Azide) and betaIII-tubulin (rabbit anti-betaIII-tubulin, 1:800) followed by Alexa Fluor-488 secondary (1:500) to label neuronal cell bodies and neurites. A Cellomics ArrayScan VTi HCS Reader is used for automated image acquisition and analysis of neurite outgrowth.

Row | SMILES | outcome
1 | O=C(O)CCC(F)(F)C(F)(F)C(F)(F)F | inactive
2 | O=C(O)C(F)(F)C(F)(F)C(F)(F)OC(F)(F)F | inactive
3 | NC(=O)C(F)(F)C(F)(F)C(F)(F)C(F)(F)C(F)(F)C(F)(F)C(F)(F)F | inactive
4 | OCCCC(F)(F)C(F)(F)C(F)(F)C(F)(F)C(F)(F)C(F)(F)C(F)(F)C(F)(F)F | inactive
5 | C=CC(=O)OCC(F)(F)C(F)(F)C(F)(F)COC(=O)C=C | inactive
6 | O=S(=O)(O)CCC(F)(F)C(F)(F)C(F)(F)C(F)(F)C(F)(F)C(F)(F)C(F)(F)C(F)(F)F | inactive
7 | OCCCCC(F)(F)C(F)(F)C(F)(F)C(F)(F)F | inactive
8 | NC(=O)C(F)(F)C(F)(F)C(F)(F)C(F)(F)C(N)=O | inactive
9 | CCN(CCO)S(=O)(=O)C(F)(F)C(F)(F)C(F)(F)C(F)(F)C(F)(F)C(F)(F)C(F)(F)C(F)(F)F | inactive
10 | NC(O)(C(F)(F)F)C(F)(F)F | inactive
11 | O=C(O)C(F)(F)C(F)(F)C(F)(F)OC(F)(C(F)(F)F)C(F)(F)F | inactive
12 | O=C(O)CCC(F)(F)C(F)(F)C(F)(F)C(F)(F)C(F)(F)C(F)(F)C(F)(F)F | inactive
13 | O=C(F)C1(F)C(F)(F)C(F)(F)C(F)(F)C(F)(F)C1(F)F | inactive
